Records with an inconclusive call do not appear. Calls of active or inactive are those of the source. How the source made its calls, unless noted: active means hit-call score of the fitted dose curve at least 0.9, where 1 is the maximum; inactive means score below 0.9.

The target in assay [1] is PGR (gene 5241) (UniProt P06401). In words: TOX21_PR_BLA_Followup_Antagonist_ratio: Tox21 HEK293 Progesterone Receptor (PR) Antagonism Beta-lactamase Follow-Up Assay, Ratio (AID 2283934; active means hit-call score of the fitted dose curve at least 0.9, where 1 is the maximum;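 further: PR-UAS-bla HEK293T cells stimulated with 1 nM R5020 agonist for 16 hr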). The method in brief: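 Measured in PR-UAS-bla HEK293T cells co-treated with compound and 1 nM promegestone for 16 hr; beta-lactamase ratio read after 2 h FRET substrate loading, with parallel CellTiter-Glo cytotoxicity.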

The nature of assay [2]: TOX21_PR_BLA_Followup_Agonist_viability: Viability Assessment in the Tox21 HEK293 Progesterone Receptor (PR) Agonism Beta-lactamase Follow-Up Assay (AID 2283935; active means hit-call score of the fitted dose curve at least 0.9, where 1 is the maximum;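 further: signal loss means lower viability so actives are cytotoxic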). The method in brief:
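Viability is read as CellTiter-Glo luminescence, where loss of signal indicates cytotoxicity. The cells are PR-UAS-bla HEK293T given compounds for 16 hr at 37C and 5% CO2, in the same wells used for the bla readout.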

A short description of assay [3]: TOX21_PR_BLA_Followup_Antagonist_viability: Viability Assessment in the Tox21 HEK293 Progesterone Receptor (PR) Antagonism Beta-lactamase Follow-Up Assay (AID 2283936; active means hit-call score of the fitted dose curve at least 0.9, where 1 is the maximum;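 further: cells exposed to compound with R5020 agonist for 16 h; hits lower the luminescence signal meaning cytotoxicity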). The method in brief:
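PR-UAS-bla HEK293T cells in medium with 2% charcoal-stripped FBS were treated with compounds plus R5020 for 16 hr at 37C. After the beta-lactamase read, CellTiter-Glo was added to the same wells and luminescence read after 30 min at room temperature.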

Assay [4] has as its target PGR (gene 5241) (UniProt P06401). In words: TOX21_PR_LUC_Followup_Antagonist: Tox21 HEK293 Progesterone Receptor (PR) Antagonism Luciferase Follow-Up Assay (AID 2283938; active means hit-call score of the fitted dose curve at least 0.9, where 1 is the maximum;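 further: curve fitted upward as signal gain over DMSO baseline despite antagonist label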). The method, boiled down:
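Luminescence from ONE-Glo reagent, measured after 30 min at room temperature, served as readout. Cells (HEK293 carrying PR-A-luc) had been treated 16 h at 37C with DMSO-dissolved compounds. Activity was fitted against DMSO controls.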

A short description of assay [5]: TOX21_PR_LUC_Followup_Agonist_viability: Viability Assessment in the Tox21 HEK293 Progesterone Receptor (PR) Agonism Luciferase Follow-Up Assay (AID 2283941; active means hit-call score of the fitted dose curve at least 0.9, where 1 is the maximum;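 further: loss of signal means cytotoxicity so actives lower viability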). The method, boiled down: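 Seeding: HEK293-PR-A-luc, 3,000 cells/well, 5 h at 37C. Treatment: compound in DMSO, 16 h, 37C. Read: CellTiter-Glo ATP luminescence, signal loss taken as lower viability.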
The target of assay [6] is THRA (gene 7067) (UniProt P10827). In words: TOX21_TRA_COA_Agonist_Followup_ratio: Tox21 Thyroid Hormone Receptor alpha Agonism through Coactivator Recruitment Follow-Up Assay, Ratio (AID 2283948). The method, boiled down: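 GST-TRa LBD 2.5 nM + 0.10% BSA + cpd; add fluorescein-SRC-2 200 nM, Tb-anti-GST 2 nM. TR-FRET ex 340, em 520/495 ratio. Norm: DMSO 0%, T3 100%; gain-of-signal fit.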

The target in assay [7] is THRB (gene 7068) (UniProt P10828). In words: TOX21_TRB_BLA_Agonist_Followup_ratio: Tox21 Thyroid Hormone Receptor beta Agonism Beta-lactamase (BLA) Follow-Up Assay, Ratio (AID 2283954; active means hit-call score of the fitted dose curve at least 0.9, where 1 is the maximum). The method, boiled down:
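Agonist mode: compounds (11-point, triplicate) incubated 18 h with HEK293T cells carrying GAL4-DBD/human TRβ-LBD and UAS-β-lactamase. Blue/green (460/530 nm) FRET ratio read after 2 h CCF4-AM loading; CellTiter-Glo viability run in the same plates.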

The target is the same in assay [8]. The experiment in a line: TOX21_TRB_COA_Agonist_Followup_ratio: Tox21 Thyroid Hormone Receptor beta Agonism through Coactivator Recruitment Follow-Up Assay, Ratio (AID 2283963). The method in brief:
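Agonism is measured as coactivator recruitment in a purified-protein TR-FRET format, using GST-TRβ LBD at 5.0 nM, fluorescein-SRC-2 peptide at 200 nM and Tb-labeled anti-GST antibody at 2 nM. Values are 520:495 nm ratios relative to DMSO (0%) and T3 (100%).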

Assay [9] can be described thus: CEETOX_H295R_CORTIC_noMTC: CeeTox H295R High-throughput Steroidogenesis Assay for Corticosterone (CORTIC), maximum tolerated concentration (MTC) filtered results only (AID 2283917). To be noted: actives raise or lower the signal. The method in brief: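 Forskolin-stimulated (10 uM, 48 h) H295R cells are dosed 48 h with chemical in DMSO (0.1% final); corticosterone change is quantified by HPLC-MS/MS and fitted bidirectionally against DMSO, unfiltered for MTT-derived MTC.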

Assay [10] can be described thus: CEETOX_H295R_DOC_noMTC: CeeTox H295R High-throughput Steroidogenesis Assay for DOC, maximum tolerated concentration (MTC) filtered results only (AID 2283918). To be noted: actives raise or lower the signal. The method in brief: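 H295R cells prestimulated 48 h with 10 uM forskolin, then exposed 48 h to test chemical (0.1% DMSO final). Medium 11-deoxycorticosterone extracted with MTBE, quantified by HPLC-MS/MS; bidirectional fit versus DMSO, concentrations not MTC-filtered.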

The nature of assay [11]: CEETOX_H295R_ESTRADIOL_noMTC: CeeTox H295R High-throughput Steroidogenesis Assay for Estradiol, maximum tolerated concentration (MTC) filtered results only (AID 2283919). The settings on record: actives raise or lower the signal. The method in brief:
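Readout: dansyl-derivatized estradiol quantified by LC-MS/MS in medium from H295R cells dosed 48 h (0.1% DMSO) following 48 h forskolin (10 uM) prestimulation. Gain or loss of signal fitted against DMSO; no MTC filtering applied.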

Assay [12] can be described thus: CEETOX_H295R_PROG_noMTC: CeeTox H295R High-throughput Steroidogenesis Assay for Progesterone (PROG), maximum tolerated concentration (MTC) filtered results only (AID 2283920). To be noted: actives raise or lower the signal. The method, boiled down:
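Progesterone synthesis in the human adrenal line H295R is measured by HPLC-MS/MS after 48 h chemical exposure following 48 h forskolin (10 uM) stimulation. Activity in either direction is fitted relative to DMSO.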

The nature of assay [13]: CEETOX_H295R_ESTRONE_noMTC: CeeTox H295R High-throughput Steroidogenesis Assay for Estrone, maximum tolerated concentration (MTC) filtered results only (AID 2283921). To be noted: actives raise or lower the signal. The method in brief: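 Estrone in spent medium, quantified by tandem MS following dansyl chloride derivatization, after 48 h chemical exposure (0.1% DMSO) of forskolin-prestimulated (10 uM, 48 h) H295R cells; concentrations not MTC-filtered, bidirectional fit against DMSO.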

Assay [14] in a line: CEETOX_H295R_TESTO_noMTC: CeeTox H295R High-throughput Steroidogenesis Assay for Testosterone (TESTO), maximum tolerated concentration (MTC) filtered results only (AID 2283924). The settings on record: actives raise or lower the signal. The method in brief: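 Medium testosterone, measured by HPLC-MS/MS after liquid-liquid extraction, was fitted in both directions relative to DMSO without MTC filtering. Adrenal H295R cells received 48 h chemical exposure (0.1% DMSO final) after 48 h forskolin (10 uM) prestimulation; viability by MTT.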

Assay [15] is described as follows: TOX21_PR_LUC_Followup_Antagonist_viability: Viability Assessment in the Tox21 HEK293 Progesterone Receptor (PR) Antagonism Luciferase Follow-Up Assay (AID 2283940; active means hit-call score of the fitted dose curve at least 0.9, where 1 is the maximum). The method in brief:
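Loss of CellTiter-Glo ATP signal indicates cytotoxicity in HEK293-PR-A-luc cells grown in 10% charcoal-stripped FBS medium, seeded 3,000 per well and incubated 16 h with compound at 37C.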

Assay [16] deals with Thyroid hormone receptor alpha (Rattus norvegicus) + Thyroid hormone receptor beta (Rattus norvegicus) (UniProt P18113+P63059). The experiment in a line: TOX21_TR_LUC_GH3_Antagonist_Followup: Tox21 GH3 Thyroid Hormone Receptor Antagonism Luciferase Follow-Up Assay (AID 2283942; active means hit-call score of the fitted dose curve at least 0.9, where 1 is the maximum). The method, boiled down:
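In a GH3 luciferase reporter line, test chemicals spanning 92 uM to 5nM final are co-incubated 24 h with 1.0 nM T3. Activity is expressed as relative luminescence units and analysed relative to DMSO.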

The target of assay [17] is THRA (gene 7067) (UniProt P10827). The experiment in a line: TOX21_TRA_COA_Antagonist_Followup_ratio: Tox21 Thyroid Hormone Receptor alpha Antagonism through Coactivator Recruitment Follow-Up Assay, Ratio (AID 2283953; active means hit-call score of the fitted dose curve at least 0.9, where 1 is the maximum). The method, boiled down: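 We measured antagonism of T3-type coactivator recruitment using a TR-FRET ratio (emission 520 and 495 nm) between a Tb-labelled anti-GST antibody on TRα LBD (2.5 nM) and SRC-2 peptide (200 nM). Activity was scaled between DMSO and T3 wells.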

Assay [18] deals with THRB (gene 7068) (UniProt P10828). In words: TOX21_TRB_BLA_Antagonist_Followup_ratio: Tox21 Thyroid Hormone Receptor beta Antagonism Beta-lactamase (BLA) Follow-Up Assay, Ratio (AID 2283958; active means hit-call score of the fitted dose curve at least 0.9, where 1 is the maximum). The method in brief:
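Using charcoal-stripped 2% FBS medium, human TRβ-LBD/GAL4 reporter HEK293T cells received test compounds for 18 h. The endpoint is the cleaved-to-uncleaved substrate ratio (460/530 nm).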

Assay [19] is described as follows: TOX21_TRB_BLA_Antagonist_Followup_viability: Viability Assessment in the Tox21 Thyroid Hormone Receptor beta Antagonism Beta-lactamase (BLA) Follow-Up Assay (AID 2283961; active means hit-call score of the fitted dose curve at least 0.9, where 1 is the maximum). The method, boiled down:
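Viability read as CellTiter-Glo ATP luminescence (loss of signal = cytotoxicity) in the same plates as the TRβ-bla readout. TRβ-LBD/GAL4 UAS-bla HEK293T cells were exposed to compounds, 11 concentrations in triplicate, for 18 h at 37C/5% CO2.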

Assay [20] deals with THRB (gene 7068) (UniProt P10828). The experiment in a line: TOX21_TRB_COA_Antagonist_Followup_ratio: Tox21 Thyroid Hormone Receptor beta Antagonism through Coactivator Recruitment Follow-Up Assay, Ratio (AID 2283967; active means hit-call score of the fitted dose curve at least 0.9, where 1 is the maximum). The method, boiled down: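 Coactivator (SRC-2) recruitment to purified GST-TRβ ligand-binding domain is monitored by terbium-to-fluorescein energy transfer, emission ratio 520:495 nm. DMSO wells define 0% and T3 wells 100% activity.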
Sequence of THRB (gene 7068) (P10828 whole entry, looked up, the tested form may be a part): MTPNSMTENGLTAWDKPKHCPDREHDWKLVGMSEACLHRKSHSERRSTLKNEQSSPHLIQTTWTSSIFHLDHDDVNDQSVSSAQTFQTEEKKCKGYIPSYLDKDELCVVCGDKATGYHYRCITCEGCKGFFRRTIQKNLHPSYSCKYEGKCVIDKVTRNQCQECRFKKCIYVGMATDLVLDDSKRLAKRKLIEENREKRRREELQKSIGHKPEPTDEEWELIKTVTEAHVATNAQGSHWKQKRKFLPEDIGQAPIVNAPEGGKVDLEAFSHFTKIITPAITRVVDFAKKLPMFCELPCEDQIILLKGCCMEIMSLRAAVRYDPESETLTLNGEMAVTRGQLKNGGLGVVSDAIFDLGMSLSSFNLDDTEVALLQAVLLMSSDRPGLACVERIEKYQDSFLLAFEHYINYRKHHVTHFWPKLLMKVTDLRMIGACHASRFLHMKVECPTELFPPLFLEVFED

Sequence of PGR (gene 5241) (P06401 whole entry, looked up): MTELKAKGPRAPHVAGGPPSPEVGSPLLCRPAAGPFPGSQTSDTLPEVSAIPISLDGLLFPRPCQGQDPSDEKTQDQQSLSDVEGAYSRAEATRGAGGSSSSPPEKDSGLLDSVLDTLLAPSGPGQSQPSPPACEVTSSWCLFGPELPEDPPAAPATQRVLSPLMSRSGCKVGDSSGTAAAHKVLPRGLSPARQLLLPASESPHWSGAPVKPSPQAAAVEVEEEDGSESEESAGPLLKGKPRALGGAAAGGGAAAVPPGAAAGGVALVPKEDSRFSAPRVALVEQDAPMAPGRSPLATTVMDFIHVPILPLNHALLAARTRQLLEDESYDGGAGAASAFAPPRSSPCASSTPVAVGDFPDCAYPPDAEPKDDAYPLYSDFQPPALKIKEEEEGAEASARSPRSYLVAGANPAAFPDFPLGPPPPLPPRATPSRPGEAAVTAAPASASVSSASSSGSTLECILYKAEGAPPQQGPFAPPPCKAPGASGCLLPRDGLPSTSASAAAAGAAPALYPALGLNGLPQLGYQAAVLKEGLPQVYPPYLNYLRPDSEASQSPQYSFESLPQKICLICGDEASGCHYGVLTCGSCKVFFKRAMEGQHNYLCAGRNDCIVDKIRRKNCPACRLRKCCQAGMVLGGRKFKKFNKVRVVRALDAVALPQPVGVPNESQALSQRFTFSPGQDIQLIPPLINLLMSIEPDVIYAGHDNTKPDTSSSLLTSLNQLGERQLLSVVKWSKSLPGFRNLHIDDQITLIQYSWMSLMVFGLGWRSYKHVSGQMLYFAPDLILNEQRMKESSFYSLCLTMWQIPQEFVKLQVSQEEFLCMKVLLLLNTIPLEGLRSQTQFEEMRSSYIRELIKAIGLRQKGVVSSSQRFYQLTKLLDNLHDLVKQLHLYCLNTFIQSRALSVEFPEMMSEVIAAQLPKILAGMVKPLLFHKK
Sequence of THRA (gene 7067) (P10827 whole entry, looked up, the tested form may be a part): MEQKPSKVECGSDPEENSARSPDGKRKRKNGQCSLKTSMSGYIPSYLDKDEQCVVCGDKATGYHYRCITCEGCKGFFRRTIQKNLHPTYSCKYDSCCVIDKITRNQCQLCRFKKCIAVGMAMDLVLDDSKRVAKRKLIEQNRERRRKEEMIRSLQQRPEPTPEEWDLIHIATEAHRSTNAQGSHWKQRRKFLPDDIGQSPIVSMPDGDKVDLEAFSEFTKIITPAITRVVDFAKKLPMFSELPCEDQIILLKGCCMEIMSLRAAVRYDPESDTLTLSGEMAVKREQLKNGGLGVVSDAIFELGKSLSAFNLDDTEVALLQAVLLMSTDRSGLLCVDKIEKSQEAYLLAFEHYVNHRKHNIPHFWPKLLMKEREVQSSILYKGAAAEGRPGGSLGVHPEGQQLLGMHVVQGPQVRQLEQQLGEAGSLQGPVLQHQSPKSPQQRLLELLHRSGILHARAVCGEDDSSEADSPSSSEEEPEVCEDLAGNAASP

In the case of `Cc1ccc2oc(CN(Cc3ccccc3)C(=O)Nc3c(F)cc(F)cc3F)c(-c3ccc(Cl)cc3)c2c1`, the figures for the concentration at half-maximal activity (AC50) in the assay with PGR (gene 5241) [1] and with PGR (gene 5241) [4] were 1.95 µM (active) and 1.09 µM (active), respectively. The molecule was called inactive in assay [2], in assay [3] and in [5].

As to `O=C1O[C@H]([C@@H](O)CO)C(O)=C1O`, the result with THRA (gene 7067) [6], in the assay with THRB (gene 7068) [7] and with THRB (gene 7068) [8] was inactive.

Take `CC(C)(O)c1ccc(CNC(=O)c2cccnc2Oc2ccc3nonc3c2)cc1`: the molecule was called inactive in assay [9] and in [12]. The values for the concentration at half-maximal activity (AC50) in [10], in assay [11] and in assay [13] were 0.0934 µM (active), 0.0671 µM (active) and 0.0407 µM (active), respectively.

Take `CCCCCCCCOc1ccc(C(=O)c2ccccc2)c(O)c1`: the AC50 (in general, the concentration giving half of the maximal activity seen) in [12] is 30.1 µM (active).

For `O=C(O)c1ccccc1C(=O)OCc1ccccc1`, the result in assay [9], in assay [10], in assay [12] and in assay [14] was inactive.

As to `CCCCCc1ccc(N)cc1`, the molecule was classed as inactive in [11] and in assay [13]. The concentration at half-maximal activity (AC50) in assay [12] was 13.9 µM (active).

`CC/C(=C(/CC)c1ccc(O)cc1)c1ccc(O)cc1`: the figures for the AC50 in [9] and in assay [10] were 35.4 µM (active) and 84.6 µM (active), respectively. The molecule was classed as inactive in [12].

For the molecule `O=C(O)Cc1cc(I)c(Oc2ccc(O)c(I)c2)c(I)c1`, the AC50 with PGR (gene 5241) [1] was 21.5 µM (active). The molecule was called inactive in assay [2], in [15] and in assay [5].

`C[C@]12CC[C@@H]3c4ccc(O)cc4CC[C@H]3[C@@H]1CCC2=O`: the half-maximal activity concentration (AC50) with PGR (gene 5241) [1] is 1.42 µM (active). The outcome in assay [2], in assay [3], in assay [15] and in assay [5] was inactive.

Regarding `c1ccc(C[n+]2cccc3ccccc32)cc1`, the outcome in [9], in assay [10], in [11], in [12] and in [13] was inactive.

In the case of `COc1cc(C(=O)NC2CCN(C)CC2)ccc1Nc1ncc2c(n1)N(C1CCCC1)CC(F)(F)C(=O)N2C`, the results for the AC50 (in assay [16]; in the assay with THRB (gene 7068) [18]; in [19]) were 16.4 µM (active), 3.69 µM (active) and 46.7 µM (active), respectively. For the same molecule, the outcome in the assay with THRA (gene 7067) [17] and with THRB (gene 7068) [20] was inactive.

The values are drawn from PubChem BioAssay (EPA / NIEHS).
